ATXN2 expr inh: ATXN2 expression inhibition. HEK-293 ATXN2-luciferase reporter, luminescence, 24 h. Potency, µM (titrated, usually from 57 µM), inactives show at the highest dose activity change, negative = inhibition, hits mostly inhibitors. 0.72% of 360,000 active. AID 1745845; note: % is set by controls: 0 for no effect and ±100 for the full control effect; nearly all actives have a fitted effect of over 55% in size
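ATXN2-luciferase reporter cells (luciferase flanked by upstream and downstream ATXN2 gene portions) were treated 24 h at 37 °C with compounds at up to 57 uM. SteadyGlo luminescence gave expression; GF-AFC fluorescence gave viability.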
DT40 TDP1 CPT: growth inhibition of DT40 Tdp1-/-;hTDP1 cells with camptothecin (screen for TDP1 inhibitors) | chicken DT40 Tdp1-/-;hTDP1 cells + 20 nM CPT, ATP luminescence, 48 h | Potency, µM (doses to about 46.2 µM), inactives show top-dose activity change, negative = growth inhibition, actives largely listed as inhibitors | 12% of 420,000 active; note: % is set by controls: 0 for no effect and ±100 for the full control effect; nearly all actives have a fitted effect of over 55% in size
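Cell growth measured by CellTiter-Glo luminescence after a minimum 48 h, 37 C compound exposure with 20 nM CPT in Tdp1-knockout DT40 cells stably expressing hTDP1, seeded 400/well; qHTS titration format.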
S2 tox: viability counter-screen for ATXN expression inhibitors; 0.49% of 400,000 active; Potency, µM (series often up to 56.7 µM), actives largely listed as cytotoxic; S2 cells (HEK-293 line with an ATXN2-luciferase reporter) viability, CellTiter-Fluor protease fluorescence, 24 h; note: nearly all actives have a fitted effect of over 40% in size
HepG2 viability: kills HepG2 cells in TGF-b inhibitor counter-screen | Potency, µM (series often up to 46.1 µM), for inactives: at the highest dose activity change, negative = cytotoxicity, usual class: cytotoxic | HepG2 CAGA-GFP viability, ATP luminescence, 18 h | 0.76% of 410,000 active
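HepG2 CAGA-GFP cells (1000/well, DMEM with 1% FBS) received compound, then TGF-beta at 500 pg/mL final, and were incubated 18 hours at 37 degrees C. Viability was read by CellTiter-Glo luminescence. Media-only wells were set as complete cell-killing and DMSO as no toxicity.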
TDP1 cell noCPT: qHTS for Inhibitors of human tyrosyl-DNA phosphodiesterase 1 (TDP1): qHTS in cells in absence of CPT. DT40 Tdp1-/- hTDP1 cells, no CPT, ATP luminescence, 48 h. Potency, µM (top dose mostly 46.2 µM), without a hit: at the top dose activity change, negative = growth inhibition, hits mostly inhibitors. 15% of 420,000 active; note: % is set by controls: 0 for no effect and ±100 for the full control effect; nearly all actives have a fitted effect of over 55% in size
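Cells were dispensed at 400 per well, compounds added by pin tool, plates incubated ≥48 hr at 37 °C, then CellTiter-Glo added for 30 min at room temperature before luminescence reading. Line: DT40 Tdp1-/- complemented with hTDP1; camptothecin omitted.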
TGFb inhibitor: TGF-b pathway inhibition; HepG2 CAGA-GFP TGF-b/SMAD3 reporter, GFP fluorescence, 18 h; TGF-beta stimulated, 500 pg/mL final; Potency, µM (top dose mostly 46.1 µM), without a hit: at the highest dose activity, negative = inhibition, usual class: inhibitors; 1.2% of 410,000 active; note: % is set by controls: 0 for no effect and ±100 for the full control effect; nearly all actives have a fitted effect of over 65% in size
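Smad-responsive CAGA-GFP expression was quantified in HEPG2 cells exposed to compounds and 500 pg/mL final TGF-beta for 18 h at 37 degrees C; unstimulated wells defined full inhibition.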
* marks the source's active call; other numbers are inactive results; i = inactive; ? = inconclusive; nt = not tested or not shown; ! = not active in a repeat; [ ] = another dose, or the depositor's remark. Only some compounds are listed: those with a hit (about 17% of all), similar ones and a draw of the others. Calls come from the whole dose curve; as a rule, active = well fitted curve in the direction sought with a large enough effect; inconclusive = small, poorly fitted or top-dose-only effect, or another doubt; inactive = no such curve, though single readings can be large; an effect the other way counts as inactive or inconclusive. Potency is the fitted concentration of half-maximal effect.

SMILES	ATXN2 expr inh	DT40 TDP1 CPT	S2 tox	HepG2 viability	TDP1 cell noCPT	TGFb inhibitor
Cn1c(CNC(=O)c2ccco2)nnc1SCC(=O)Nc1c(F)cc(F)cc1Br	-10.7%	-6.3%	i	1.6%	-5.4%	28.2%
CN(CCOc1ccccc1)CC(O)COc1ccccc1 (stereo not given)	-1.8%	?	i	-6.0%	?	2.6%
O=C(C1CCC(CNS(=O)(=O)c2cccc3cccnc23)CC1)N1CCCC1 (stereo not given)	9.2%	12.0%	i	-5.8%	9.1%	5.7%
Cc1cc2c(cc1C)N(C(=O)CSc1nncn1C)C(C)(C)c1ssc(=S)c1-2	?	29.1µM*	?	-37.7%	?	?
Cc1ccsc1CCN1C(=O)N(c2ccccc2)C(=O)C1CC(=O)Nc1ccc(F)cc1 (stereo not given)	-13.7%	?	?	-38.8%	14.6µM*	?
COc1cccc(CN2CC(C(=O)NCCc3cn4cccnc4n3)CCC2=O)c1 (stereo not given)	nt	-3.0%	i	-26.6%	-17.4%	-17.8%
CC(C)CC(NC(=O)OCc1ccccc1)C(=O)NC(Cc1c[nH]c2ccccc12)C(=O)O (stereo not given)	15.2%	-11.1%	i	15.5%	-11.2%	59.5%
O=C1C=C(OCCF)CC(c2ccc(Br)cc2)O1 (stereo not given)	nt	-9.7%	nt	nt	9.1%	nt
Cc1ccsc1C(=O)Nc1ccc2c(c1)OCCO2	-19.4%	?	i	-55.7%	?	6.0%
COc1ccc(C(=O)Nc2cc(C(F)(F)F)ccc2Cl)cc1OC	-17.5%	?	i	-0.1%	-13.9%	21.2%
O=C(NCCc1ccccc1)c1cnc2sc(N3CCCCC3)nn2c1=O	5.3%	8.2µM*	i	-19.2%	20.6µM*	8.8%
C[C@H](CO)N1C[C@H](C)[C@@H](CN(C)C(=O)Nc2ccc(C(F)(F)F)cc2)Oc2ccc(NC(=O)Cn3cnnn3)cc2C1=O	0.3%	5.6%	i	-2.3%	-2.3%	6.3%
CC1CCCCN1C(=O)CN1CCN(S(=O)(=O)c2ccc(Br)cc2Cl)CC1 (stereo not given)	-19.2%	?	i	-13.8%	-16.1%	?
COc1ccc2[nH]c3c(c2c1)CCN1C(=O)C(CC(=O)NC/C=C(\C)CCC=C(C)C)C[C@H](C(=O)N(C(C)C)C(C)C)[C@@]31C (stereo not given in full)	2.2%	?	i	-103.4%	18.4µM*	15.8µM*
CC1=C(C(=O)OC2CCCC2)C(c2cccc(Cl)c2Cl)CC(=O)N1 (stereo not given)	-17.0%	?	i	-78.4%	23.1µM*	?
Cn1c(-c2cccc([N+](=O)[O-])c2)cnc1NCc1cccc(F)c1	nt	?	i	-31.8%	20.6µM*	6.4%
O=C(CCS(=O)(=O)c1cc(Br)cc2c1N(C(=O)C1CC1)CC2)N1CCN(c2ccc(F)cc2)CC1	-13.9%	?	i	5.5%	?	-27.9%
CC1=C(C(=O)OCc2ccc3c(c2)OCO3)C(c2ccc(Cl)cc2)NC(=O)N1 (stereo not given)	?	2.31µM*	i	-19.4%	2.91µM*	?
CC(=O)Nc1c(Br)cc2c(c1Br)C(=O)c1ccccc1-2	9.2%	-0.9%	?	1.8%	-3.6%	0.5%
NNc1nc(Nc2ccccc2)nc(Nc2ccccc2)n1	0.9%	16.4µM*	i	-9.3%	?	-1.0%
CN(C)C(CNC(=O)C1CCN(C(=O)/C=C/c2ccccc2)CC1)c1ccccc1 (stereo not given)	28.7%	-2.9%	i	-28.7%	-5.4%	-19.9%
O=C(C[C@@H]1C=C[C@H](NC(=O)Cc2ccccn2)[C@@H](CO)O1)NCCc1ccccc1	nt	18.7%	nt	nt	0.7%	nt
CC(=O)[C@H](CC(C)C)NC(=O)[C@@H](CC(C)C)NC(=O)[C@H](CC(C)C)NC(=O)OCc1ccccc1	nt	0.15µM*	nt	nt	0.188µM*	nt
CC(C)c1ccc(NC(=O)C(c2ccc3c(c2)OCO3)N2CCCCC2)cc1 (stereo not given)	-18.2%	18.4µM*	?	-20.7%	23.1µM*	?
COC(=O)c1ccc(-n2nnc(-c3nsc(NC(=O)c4ccc(Cl)cc4)n3)c2C)cc1	-26.3%	-17.7%	i	2.5%	-4.0%	-8.9%
SMILES	ATXN2 expr inh	DT40 TDP1 CPT	S2 tox	HepG2 viability	TDP1 cell noCPT	TGFb inhibitor
COc1ccc(CN2CC[C@H]3C=CC[C@@H](C(=O)Nc4ccc(Cl)c(C(F)(F)F)c4)[C@H]3C2=O)cc1OC	-18.8%	?	?	-13.8%	11.2µM*	11.2µM*!
CCN(CC)C(=O)c1ccc2nc([C@H]3C[C@H](O)[C@@H](CO)O3)[nH]c2c1	0.0%	-8.8%	i	-6.6%	-7.3%	-6.3%
CC1CCC2(CC1)NC(=O)N(Cc1cccc(C(F)(F)F)c1)C2=O (stereo not given)	-29.2%	18.4µM*	i	2.2%	?	4.2%
O=C(NCCO)c1cn(C2CCCN(Cc3cccc(C(F)(F)F)c3)C2)nn1 (stereo not given)	nt	-6.6%[9.04 µM]	i	nt	-18.2%	nt
O=C(N/N=C(\CC(=O)c1cccs1)C(F)(F)F)c1cccnc1	-8.8%	?	i	-2.8%	23.1µM*	-26.7%
O=C(CC1(O)C(=O)N(CCc2ccccc2)c2ccc(Br)cc21)c1ccccc1O (stereo not given)	nt	5.17µM*	nt	-89.3%	5.8µM*	?
COc1ccc(C(=O)N2C=Cc3ccccc3C2C#N)cc1 (stereo not given)	nt	-0.3%	i	-6.0%	-23.9%	0.7%
O=C(Nc1cc(S(=O)(=O)N2CCOCC2)ccc1N1CCCC1)c1ccc2c(c1)S(=O)(=O)c1ccccc1C2=O	nt	13µM*	i	14.0%	?	-13.5%
Cc1cc(C2=NNC(=NC3CC3)SC2)c(C)n1-c1ccccc1F	0.282µM*	16.4µM*	i	-47.6%	20.6µM*	?
CC(Cc1cccs1)NC(=O)Nc1ccc(Cl)c(Cl)c1 (stereo not given)	14.3%	23.1µM*	i	-43.1%	23.1µM*	?
Cc1nn(CC(=O)Nc2c(F)c(F)cc(F)c2F)c(=O)c2cccn12	4.3%	-1.3%	i	14.2%	26.5%	15.8%
CC1=C(C(=O)OC2CCCC2)C(c2c(Cl)cccc2Cl)CC(=O)N1 (stereo not given)	-21.2%	?	i	-28.4%	25.9µM*	?
COc1ccc(CC(=O)Nc2cccc(S(=O)(=O)N3CCCCCC3)c2)cc1OC	-36.3%	6.51µM*	i	1.9%	7.31µM*	?
Cc1noc(C)c1C(=O)N1CCC[C@@]2(CCN(c3cccc(-c4ccccc4)c3)C2)C1	nt	16.4µM*	nt	nt	18.4µM*	nt

Source: PubChem BioAssay
